Compound activity as filed in PubChem.
aSyn UTR act = Activators working through SNCA 5'UTR binding (MLPCN); activity score, % (tested at 7.5 µM), hits read low; alpha-synuclein 5'UTR reporter, activators screen; actives 7.1% (n = 300,000); AID 1814; in the data active = activity score below about -60%
Of the large screens only hits and unclear results are named; the others gave an inactive call. A selection follows.

Cc1ccc(-c2nc(-c3ccccn3)no2)cc1	none
N#CC1=C(SCC(=O)c2ccccc2)NC2=C(C(=O)CCC2)C1c1ccco1 (stereo unspecified)	aSyn UTR act -305.3
Cc1nc(N/N=C\c2ccc3c(c2)OCO3)sc1C	aSyn UTR act -128.5
COc1cccc(CNc2ncc(Br)cc2Br)c1O	aSyn UTR act -125.2
Cc1ccccc1C(=O)NC(=S)NCCc1ccccc1	aSyn UTR act -66
O=c1c(C=Nc2cccc(C(F)(F)F)c2)c[nH]n1-c1cccc(Cl)n1	aSyn UTR act -65
COC(=O)c1ccc(COC(=O)c2ccc(SC)cc2OC)cc1	aSyn UTR act -115.0
CC(C)(C)CC(=O)Nc1cccc(-c2cn3cccnc3n2)c1	aSyn UTR act -107
O=C(N/N=C/c1ccccc1O)C1CC(=O)N(c2ccc(Cl)cc2)C1 (stereo unspecified)	none
Clc1cccc(CSc2ncn(-c3ccccc3)n2)c1	aSyn UTR act -67
O=C(CC(=O)c1ccccc1O)c1ccc(F)cc1	aSyn UTR act -75
COc1cc(/C=c2\sc3n(c2=O)CCCN=3)ccc1O	aSyn UTR act -102
Cc1csc(C(C#N)C(=O)c2cc3ccccc3o2)n1 (stereo unspecified)	aSyn UTR act -144.6
Brc1ccc(-c2csc(N3CCC(c4ccccc4)C3)n2)cc1 (stereo unspecified)	aSyn UTR act -86
CCOC(=O)c1cc2c(=O)c3ccccc3oc2nc1C	aSyn UTR act -152.7
CCC(N=c1cc(-c2ccc(OC)cc2)oc2ccc(C)cc12)C(=O)O (stereo unspecified)	aSyn UTR act -119.9
CCOC(=O)N/N=C/C=C/c1ccccc1	aSyn UTR act -105
COc1ccc2c(c1)CC/C(=C\C=C\c1ccccc1)C2=O	aSyn UTR act -64
COc1ccc(NC(=S)c2ccc3ccccc3n2)cc1	aSyn UTR act -70
O/N=C/c1ccccc1OCc1ccc(Cl)cc1	aSyn UTR act -98.0
CCOC(=O)c1cnc(Nc2nc3ccccc3o2)nc1C	none
COc1ccc(OC)c(C(=O)Nc2ccc3[nH]ccc3c2)c1	aSyn UTR act -112
CC(C)(C)c1ccc(NC(=O)c2ccccc2)c([N+](=O)[O-])c1	aSyn UTR act -99.5
CC(=C/c1ccccc1)/C=N/n1cnnc1	none
COc1ccccc1C(=O)Oc1ccccc1C(=O)Nc1ccccc1	aSyn UTR act -162.9
c1ccc(-c2noc(CC3CCCCC3)n2)nc1	aSyn UTR act -68.9
COc1ccc(NC(=O)Nc2ccc(N(C)C)cc2)cc1	aSyn UTR act -124.4
COc1ccc(NC(=O)/C=C/c2ccco2)cn1	aSyn UTR act -237.3
COc1cccc(/C=N/Nc2cc(N3CCOCC3)ncn2)c1O	none
COc1ccc(-c2noc(-c3ccoc3C)n2)cc1	aSyn UTR act -143
Cc1nc(-c2ccc(C(=O)Nc3cccc(Br)c3)cc2)cs1	aSyn UTR act -142.8
CCc1ccc(NS(=O)(=O)c2ccc3[nH]cc(C(=O)N4CCc5ccccc54)c(=O)c3c2)cc1	aSyn UTR act -128
COc1ccc(N2Cc3ccc(OC)c(OC)c3C2=O)cc1	aSyn UTR act -223.7
CC(=O)Nc1ccc2nc(C3CC3)n(Cc3ccc(Cl)cc3)c(=O)c2c1	aSyn UTR act -165
CC1CCCCN1C(=O)CSc1nnc(-c2ccco2)o1 (stereo unspecified)	aSyn UTR act -136
CCOc1ccc2[nH]c(C(=O)N/N=C/c3ccc(OC)cc3)cc2c1	none
CCN(CC)CCN1C(=O)c2oc3ccccc3c(=O)c2C1c1ccc(F)cc1 (stereo unspecified)	aSyn UTR act -69.6
COc1ccc(/C=C/C(=O)NC(=S)N2CCN(c3ccccn3)CC2)cc1	aSyn UTR act -122
Cc1ccccc1NC(=O)c1ccc2c(c1)N(C)CCS2	aSyn UTR act -103
O=C(Nc1ccccc1)Nc1nnc(-c2cccs2)s1	aSyn UTR act -181.7
COc1ccc(-n2nc([N+](=O)[O-])c(=NCc3ccc4c(c3)OCO4)n2O)cc1	aSyn UTR act -109
O=C1C(=O)c2ccc(-c3ccccc3)cc2-c2ccccc21	none
CCOc1ccc2c(c1)S/C(=C\c1cccs1)C(=O)N2	aSyn UTR act -134.1
COc1cccc(NC(=O)Nc2ccccc2Br)c1	aSyn UTR act -120
O=C(Nc1nc2ccccc2[nH]1)C12CC3CC(CC(C3)C1)C2	aSyn UTR act -181.4
O=c1oc2ccccc2n1CSc1nc2ccccc2s1	aSyn UTR act -99.2
O=C(/C=C/Nc1ccc([N+](=O)[O-])cc1)c1ccc(Br)cc1	aSyn UTR act -74
CC(=O)c1ccc(N/C=C\C(=O)c2ccc(C)cc2)cc1	aSyn UTR act -211
C(=N\Nc1nc(-c2ccccc2)cs1)/c1ccco1	aSyn UTR act -351
COC(=O)c1cn(C(=O)c2ccc(OC)cc2)c2ccccc12	aSyn UTR act -147
C[C@H]1Oc2ccccc2C(=O)C1C(=O)c1ccccc1 (stereo partly specified)	aSyn UTR act -100.4
c1ccc(-c2ccc3c(c2)NCCN3)cc1	aSyn UTR act -113
CC(Cc1ccco1)NC(=O)c1ccc(C(F)(F)F)cc1 (stereo unspecified)	aSyn UTR act -69
C#C[C@]1(O)CC[C@H]2[C@@H]3CCc4cc(OC)ccc4[C@H]3CC[C@@]21C	aSyn UTR act -70
O=C(CSc1ccccc1)Nc1nc2ccccc2[nH]1	aSyn UTR act -132.0
CC(C)(C)n1cnc2cc(NC(=O)c3ccco3)ccc21	aSyn UTR act -88
COc1ccc2oc(-c3ccco3)cc(=O)c2c1	aSyn UTR act -129
COc1ccc(Cl)cc1NC(=O)c1cnc2sccn2c1=O	aSyn UTR act -106
CC(C)(C)c1ccc(-c2nnc(N)s2)cc1	aSyn UTR act -65.0
O=C(/C=C/c1cccc2ccccc12)N1CCOCC1	aSyn UTR act -62.9
C/C(=N\Nc1nc(-c2ccc(C)cc2C)cs1)c1cc2ccccc2oc1=O	aSyn UTR act -72
CCOC(=O)c1csc(NC(=O)C2=COCCO2)n1	aSyn UTR act -87
CC(/C=N/NC(=O)Cc1cccs1)=C\c1ccccc1	aSyn UTR act -156
CC(C)CC1NC(=O)N(CC(=O)c2ccc3c(c2)OCCO3)C1=O (stereo unspecified)	aSyn UTR act -115.2
C/C(=N\NC(=O)C(c1ccccc1)c1ccccc1)c1ccccn1	none
C/C(=N\NC(=O)c1ccccn1)C12CC3CC(CC(C3)C1)C2	aSyn UTR act -131
Cc1ccc(-c2nnc(SCC#CCOC(=O)c3ccco3)o2)cc1	aSyn UTR act -66
O=C(NN=C1CCCC1)c1n[nH]c2c1CCCC2	aSyn UTR act -72.6
O=C(/C=C/c1ccco1)Nc1ccc(-c2nc3ccccc3[nH]2)cc1	none
O=C(CCNc1ccc(Cl)cc1)c1cccs1	aSyn UTR act -89
NC(=O)c1ccccc1NC(=S)NC(=O)c1ccc(Br)o1	aSyn UTR act -124
Cc1ccc(-c2csc(NC(=O)c3ccc([N+](=O)[O-])o3)n2)cc1	aSyn UTR act -234.1
C=CCNC(=O)c1ccc2c3n(nc2c1)-c1ccc(Cl)cc1CO3	aSyn UTR act -127
Cc1cc(C)nc(/N=C(\N)N2CCc3ccccc32)n1	aSyn UTR act -61.7
O=C(N/N=C/c1cc(Br)ccc1O)c1ccccc1Cl	none
CCc1c(C(=O)Nc2nnc(C3CC3)s2)csc1C	aSyn UTR act -118.6
Cn1c(=S)[nH]c2sc3c(c2c1=O)CCC(C(C)(C)C)C3 (stereo unspecified)	aSyn UTR act -87
